# “And” between values parts separate entries of the source, which are not always exact repeats. Equal entries are not always repeated. Results filed as inconclusive are left out. Where a structure was tested more than once in an assay, its records may differ in their call. The source made the active and inactive calls. The calls were made as follows, unless noted: active = hit-call score of the fitted dose curve at least 0.9, where 1 is the maximum; inconclusive = response in the unintended direction; inactive = score below 0.9.
# How the values were obtained:
# [1] = target: human RAR-related Orphan Receptor beta (RORb), RORB (gene 6096) (UniProt Q92753); assay: ATG_RORb_TRANS: Attagene TRANS-FACTORIAL HepG2 Assay for human RAR-related Orphan Receptor beta (RORb) (AID 2283010);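 as to AC50: potency for increased reporter mRNA meaning activation of RORb-Gal4 chimera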
# human RAR-related Orphan Receptor beta (RORb), RORB (gene 6096), sequence (Q92753 whole entry, looked up, the tested form may be a part): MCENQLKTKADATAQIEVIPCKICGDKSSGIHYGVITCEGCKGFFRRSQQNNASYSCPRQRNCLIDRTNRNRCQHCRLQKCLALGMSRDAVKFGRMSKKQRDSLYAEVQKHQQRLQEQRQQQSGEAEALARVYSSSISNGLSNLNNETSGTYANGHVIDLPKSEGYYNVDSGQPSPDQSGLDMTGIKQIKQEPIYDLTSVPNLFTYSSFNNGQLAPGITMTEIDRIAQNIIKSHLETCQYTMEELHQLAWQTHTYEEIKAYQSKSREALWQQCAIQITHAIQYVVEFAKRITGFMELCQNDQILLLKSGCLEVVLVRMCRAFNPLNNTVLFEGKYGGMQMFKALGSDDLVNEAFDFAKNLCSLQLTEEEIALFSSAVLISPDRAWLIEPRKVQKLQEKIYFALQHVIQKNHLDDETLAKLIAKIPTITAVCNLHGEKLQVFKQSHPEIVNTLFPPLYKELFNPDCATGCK
# Outline: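 Transfect HepG2 with multiple GAL4-UAS reporter transcription units; dose chemicals for 24 h; isolate RNA, reverse-transcribe and PCR-amplify reporter sequences; label, digest and resolve fragments by capillary electrophoresis; fit increases relative to DMSO.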
# [2] = target: Retinoic acid receptor RXR-alpha (Homo sapiens) (UniProt P19793); assay: ATG_RXRa_TRANS: Attagene TRANS-FACTORIAL HepG2 Assay for human Retinoid X Receptor alpha (RXRa) (AID 2283012)
# Retinoic acid receptor RXR-alpha (Homo sapiens), sequence (P19793 whole entry, looked up, the tested form may be a part): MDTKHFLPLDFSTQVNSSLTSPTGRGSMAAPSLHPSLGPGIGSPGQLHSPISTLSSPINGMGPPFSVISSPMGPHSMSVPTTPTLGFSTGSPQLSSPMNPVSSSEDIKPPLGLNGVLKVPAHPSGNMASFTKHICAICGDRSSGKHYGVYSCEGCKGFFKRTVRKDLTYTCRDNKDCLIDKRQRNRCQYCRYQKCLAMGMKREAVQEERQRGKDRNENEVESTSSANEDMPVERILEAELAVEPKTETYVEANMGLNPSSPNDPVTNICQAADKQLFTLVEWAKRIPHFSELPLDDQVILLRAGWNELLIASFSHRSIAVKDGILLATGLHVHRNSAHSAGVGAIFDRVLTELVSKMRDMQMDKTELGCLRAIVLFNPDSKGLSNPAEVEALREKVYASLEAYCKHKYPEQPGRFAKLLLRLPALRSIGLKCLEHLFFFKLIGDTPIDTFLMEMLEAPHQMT
# Outline: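 Measures exogenous chimeric NR-GAL4 activity in transfected HepG2 liver cells after 24 h of dosing. Induced reporter mRNA was detected by RT-PCR with capillary electrophoresis, and gain of signal was analysed against DMSO.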
# [3] = target: human Retinoid X Receptor beta (RXRb), RXRB (gene 6257) (UniProt P28702); assay: ATG_RXRb_TRANS: Attagene TRANS-FACTORIAL HepG2 Assay for human Retinoid X Receptor beta (RXRb) (AID 2283013)
# human Retinoid X Receptor beta (RXRb), RXRB (gene 6257), sequence (P28702 whole entry, looked up, the tested form may be a part): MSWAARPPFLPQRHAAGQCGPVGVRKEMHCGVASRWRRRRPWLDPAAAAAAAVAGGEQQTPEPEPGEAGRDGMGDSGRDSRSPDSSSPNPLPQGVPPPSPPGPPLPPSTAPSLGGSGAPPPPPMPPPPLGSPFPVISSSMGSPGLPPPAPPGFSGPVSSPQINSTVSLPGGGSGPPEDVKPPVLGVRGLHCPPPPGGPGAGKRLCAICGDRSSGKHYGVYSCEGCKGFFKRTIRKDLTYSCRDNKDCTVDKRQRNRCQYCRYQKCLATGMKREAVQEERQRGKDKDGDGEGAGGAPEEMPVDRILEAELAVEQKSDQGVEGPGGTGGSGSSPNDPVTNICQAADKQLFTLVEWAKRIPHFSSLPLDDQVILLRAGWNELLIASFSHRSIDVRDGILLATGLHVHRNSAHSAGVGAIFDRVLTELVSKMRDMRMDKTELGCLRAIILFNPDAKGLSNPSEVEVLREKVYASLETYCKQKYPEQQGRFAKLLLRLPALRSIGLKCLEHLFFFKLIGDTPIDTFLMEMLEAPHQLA
# Outline: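 Chimeric receptor-Gal4 activity was assessed in transiently transfected human HepG2 cells after 24 h exposure. Transcripts from GAL4-UAS reporters were quantified by fluorescent RT-PCR and capillary electrophoresis, with DMSO as negative control and baseline.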
# [4] = read-out: E-selectin (Homo sapiens) (UniProt P16581); assay: BSK_3C_Eselectin: BioMAP Diversity Plus: 3C Assay for Eselectin Biomarker Activity (AID 2283015; active = hit-call score of the fitted dose curve at least 0.9, where 1 is the maximum; inactive = score below 0.9;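 as to outcome: cell surface E-selectin protein quantified by ELISA 24 h after dosing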); details: primary human endothelial cells (HUVEC); actives raise or lower the signal
# Outline: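 Primary human umbilical vein endothelial cells (3C system) were dosed with chemical and cell-surface E-selectin measured by ELISA 24 h later. Bidirectional curve fitting used DMSO as negative control and baseline.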
# [5] = read-out: Interleukin-1 alpha (IL1a), IL1A (gene 3552); assay: BSK_BE3C_IL1a: BioMAP Diversity Plus: BE3C Assay for Interleukin-1 alpha (IL1a) Biomarker Activity (AID 2283016; active = hit-call score of the fitted dose curve at least 0.9, where 1 is the maximum; inactive = score below 0.9); details: primary human bronchial epithelial cells; actives raise or lower the signal
# Outline: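 Signal from IL-1a ELISA, taken 24 h after chemical dosing of human bronchial epithelial cells, is compared with DMSO as baseline using bidirectional curve fitting.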
# [6] = read-out: Monocyte Chemoattractant Protein-1 (MCP1), CCL2 (gene 6347); assay: BSK_3C_MCP1: BioMAP Diversity Plus: 3C Assay for Monocyte Chemoattractant Protein-1 (MCP1) Biomarker Activity (AID 2283017; active = hit-call score of the fitted dose curve at least 0.9, where 1 is the maximum; inactive = score below 0.9); details: primary human endothelial cells (HUVEC); actives raise or lower the signal
# Outline: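 Primary human umbilical vein endothelial cells (3C system) were exposed to test chemical for 24 h, after which MCP-1 was quantified by ELISA. Activity was fitted bidirectionally against DMSO as negative control and baseline.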
# [7] = read-out: Monocyte Chemoattractant Protein-1 (MCP1), CCL2 (gene 6347); assay: BSK_4H_MCP1: BioMAP Diversity Plus: 4H Assay for Monocyte Chemoattractant Protein-1 (MCP1) Biomarker Activity (AID 2283018; active = hit-call score of the fitted dose curve at least 0.9, where 1 is the maximum; inactive = score below 0.9); details: primary human endothelial cells (HUVEC); actives raise or lower the signal
# Outline: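 Endothelial cells from umbilical vein were treated with test chemical, then after 24 h MCP-1 levels were quantified by ELISA; endpoint values came from bidirectional fitting with DMSO as baseline of activity.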
# [8] = target: human RAR-related Orphan Receptor gamma (RORg), RORC (gene 6097) (UniProt P51449); assay: ATG_RORg_TRANS: Attagene TRANS-FACTORIAL HepG2 Assay for human RAR-related Orphan Receptor gamma (RORg) (AID 2283011);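 as to AC50: potency for induction of reporter transcripts above DMSO so activators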
# human RAR-related Orphan Receptor gamma (RORg), RORC (gene 6097), sequence (P51449 whole entry, looked up, the tested form may be a part): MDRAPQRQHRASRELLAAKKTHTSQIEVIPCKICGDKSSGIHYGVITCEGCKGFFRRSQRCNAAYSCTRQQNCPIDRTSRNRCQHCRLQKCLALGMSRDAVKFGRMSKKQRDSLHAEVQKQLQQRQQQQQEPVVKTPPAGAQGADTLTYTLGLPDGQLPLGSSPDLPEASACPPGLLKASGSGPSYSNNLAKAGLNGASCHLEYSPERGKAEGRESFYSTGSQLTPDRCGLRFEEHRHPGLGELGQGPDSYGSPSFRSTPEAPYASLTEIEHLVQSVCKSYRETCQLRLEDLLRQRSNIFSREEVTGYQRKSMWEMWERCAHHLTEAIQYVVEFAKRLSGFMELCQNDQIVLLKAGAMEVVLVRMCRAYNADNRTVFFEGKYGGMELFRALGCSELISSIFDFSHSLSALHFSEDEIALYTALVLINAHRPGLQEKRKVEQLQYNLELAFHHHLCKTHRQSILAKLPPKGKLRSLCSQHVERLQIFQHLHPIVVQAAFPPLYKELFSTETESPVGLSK
# Outline: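 Readout: reporter transcript induction (RT-PCR, fluorescent primer extension, capillary electrophoresis) after 24 h compound exposure of transiently transfected HepG2 cells carrying a RORg-Gal4 chimera and GAL4-UAS reporters; DMSO served as baseline, with increasing signal fitted.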
# [9] = target: human Thyroid Receptor alpha (THRa1), THRA (gene 7067) (UniProt P10827); assay: ATG_THRa1_TRANS: Attagene TRANS-FACTORIAL HepG2 Assay for human Thyroid Receptor alpha (THRa1) (AID 2283014)
# human Thyroid Receptor alpha (THRa1), THRA (gene 7067), sequence (P10827 whole entry, looked up, the tested form may be a part): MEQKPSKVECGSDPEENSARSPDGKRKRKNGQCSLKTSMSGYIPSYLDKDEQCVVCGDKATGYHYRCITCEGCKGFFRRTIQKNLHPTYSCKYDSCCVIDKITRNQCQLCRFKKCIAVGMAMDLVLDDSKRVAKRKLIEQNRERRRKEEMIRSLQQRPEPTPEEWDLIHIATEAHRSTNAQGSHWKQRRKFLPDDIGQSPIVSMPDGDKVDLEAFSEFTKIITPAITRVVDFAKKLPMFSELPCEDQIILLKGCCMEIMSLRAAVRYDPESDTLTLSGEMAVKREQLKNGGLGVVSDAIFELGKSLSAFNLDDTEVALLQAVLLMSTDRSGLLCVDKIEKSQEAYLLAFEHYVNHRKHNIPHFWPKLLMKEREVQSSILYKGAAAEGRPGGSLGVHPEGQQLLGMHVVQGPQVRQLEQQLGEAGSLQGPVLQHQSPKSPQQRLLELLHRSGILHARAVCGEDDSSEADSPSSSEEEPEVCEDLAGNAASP
# Outline: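 HepG2 cells transiently transfected with multiplexed GAL4-UAS reporter units for exogenous chimeric THRa1-Gal4; reporter mRNA measured 24 h after dosing by RT-PCR, 6-FAM labelling, HpaI digestion and capillary electrophoresis. Gain-of-signal fitted versus DMSO baseline.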
# [10] = read-out: Human Leukocyte Antigen - DR isotype (HLADR), HLA-DRA (gene 3122); assay: BSK_3C_HLADR: BioMAP Diversity Plus: 3C Assay for Human Leukocyte Antigen - DR isotype (HLADR) Biomarker Activity (AID 2283019; active = hit-call score of the fitted dose curve at least 0.9, where 1 is the maximum; inactive = score below 0.9;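 as to outcome: ELISA of cell-surface HLA-DR on HUVEC 24 h after dosing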); details: primary human endothelial cells (HUVEC); actives raise or lower the signal
# Outline: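 Primary human umbilical vein endothelial cells (3C system) were dosed with compound and cell-surface HLA-DR was quantified by ELISA at 24 h. Activity was fitted bidirectionally against DMSO as negative control and baseline.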
# E-selectin (Homo sapiens), sequence (P16581 whole entry, looked up): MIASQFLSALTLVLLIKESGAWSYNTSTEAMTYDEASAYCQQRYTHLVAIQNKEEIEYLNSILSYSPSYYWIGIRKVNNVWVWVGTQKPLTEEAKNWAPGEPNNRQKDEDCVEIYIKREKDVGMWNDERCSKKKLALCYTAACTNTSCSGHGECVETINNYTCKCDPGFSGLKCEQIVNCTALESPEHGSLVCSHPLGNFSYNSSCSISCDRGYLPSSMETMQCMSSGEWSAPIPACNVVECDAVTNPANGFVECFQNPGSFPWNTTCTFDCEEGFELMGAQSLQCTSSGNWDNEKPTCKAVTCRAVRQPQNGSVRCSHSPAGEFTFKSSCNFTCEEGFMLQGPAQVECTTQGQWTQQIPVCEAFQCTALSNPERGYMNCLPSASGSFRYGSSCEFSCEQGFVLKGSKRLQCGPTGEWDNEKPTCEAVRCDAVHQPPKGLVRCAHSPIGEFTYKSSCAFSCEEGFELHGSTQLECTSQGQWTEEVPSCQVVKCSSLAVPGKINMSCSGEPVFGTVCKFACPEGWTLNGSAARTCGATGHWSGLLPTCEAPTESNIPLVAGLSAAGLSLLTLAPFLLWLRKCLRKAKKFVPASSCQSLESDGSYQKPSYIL
compound,measurement,setting,value
CCOC(=O)[C@H](C)Oc1ccc(Oc2nc3ccc(Cl)cc3o2)cc1,outcome,[1],inactive
same,outcome,[2],inactive
same,outcome,[3],inactive
same,outcome,[4],inactive
same,outcome,[5],inactive
same,outcome,[6],inactive
same,outcome,[7],inactive
CC1(C)C(C=C(Cl)Cl)C1C(=O)OCc1cccc(Oc2ccccc2)c1 (configuration not stated),outcome,[1],inactive
same,outcome,[8],inactive
same,outcome,[2],inactive
same,outcome,[3],inactive
same,outcome,[9],inactive
same,outcome,[4],inactive
same,outcome,[5],inactive
same,outcome,[6],inactive
same,outcome,[7],inactive
CCC(C)OC(=O)N1CCCCC1CCO (configuration not stated),outcome,[8],inactive
same,outcome,[2],inactive
same,outcome,[3],inactive
same,outcome,[9],inactive
same,outcome,[4],inactive
same,AC50,[5],981 nM (active)
same,outcome,[5],inactive
same,outcome,[6],inactive
same,outcome,[7],inactive
CC(C)CCCCCCc1ccc(O)cc1,outcome,[1],inactive
same,AC50,[2],12.3 µM (active) [middle of 4 runs]
same,outcome,[9],inactive
same,AC50,[4],8.72 µM (active)
same,AC50,[5],26700 nM (active)
same,AC50,[6],9.8 µM (active)
same,AC50,[7],7.07 µM (active)
same,AC50,[10],9.6 µM (active)
N#CSCSc1nc2ccccc2s1,AC50,[1],12.3 µM (active)
same,outcome,[1],inactive
same,AC50,[8],11.9 µM (active)
same,outcome,[8],inactive
same,outcome,[2],inactive
same,AC50,[3],13.3 µM (active)
same,outcome,[3],inactive
same,outcome,[9],inactive
same,AC50,[4],7.25 µM (active) and 9.01 µM (active)
same,AC50,[5],6.07 µM (active) and 10.3 µM (active)
same,AC50,[6],5.23 µM (active) and 12.1 µM (active)
same,AC50,[7],4.06 µM (active) and 12.2 µM (active)
CCCCOC(=O)C(C)Oc1ccc(Oc2ccc(C(F)(F)F)cn2)cc1 (configuration not stated),outcome,[1],inactive
same,outcome,[8],inactive
same,outcome,[2],inactive
same,outcome,[3],inactive
same,outcome,[9],inactive
same,outcome,[4],inactive
same,outcome,[5],inactive
same,outcome,[6],inactive
same,outcome,[7],inactive
same,outcome,[10],inactive
COC(=O)c1ccc(CNS(C)(=O)=O)cc1S(=O)(=O)NC(=O)Nc1nc(OC)cc(OC)n1,outcome,[1],inactive
same,outcome,[8],inactive
same,outcome,[3],inactive
same,outcome,[9],inactive
same,outcome,[4],inactive
same,outcome,[5],inactive
same,outcome,[6],inactive
same,outcome,[7],inactive
same,outcome,[10],inactive
Oc1ccc(C(c2ccc(O)cc2)C(Cl)(Cl)Cl)cc1,outcome,[1],inactive
same,outcome,[8],inactive
same,outcome,[3],inactive
same,outcome,[9],inactive
same,AC50,[4],27.3 µM (active)
same,AC50,[5],31500 nM (active)
same,AC50,[6],29.1 µM (active)
same,AC50,[7],14.6 µM (active)
COCCO,outcome,[1],inactive
same,outcome,[8],inactive
same,outcome,[2],inactive
same,outcome,[3],inactive
same,outcome,[4],inactive
same,outcome,[5],inactive
same,outcome,[6],inactive
same,outcome,[7],inactive
S=C([S-])NCCNC(=S)[S-].[Mn+2],outcome,[1],inactive
same,outcome,[2],inactive
same,outcome,[9],inactive
same,outcome,[4],inactive
same,outcome,[5],inactive
same,outcome,[6],inactive
same,outcome,[7],inactive
O=C(c1ccc(O)cc1O)c1ccc(O)cc1O,outcome,[1],inactive
same,outcome,[8],inactive
same,outcome,[2],inactive
same,outcome,[3],inactive
same,outcome,[9],inactive
same,outcome,[4],inactive
same,outcome,[5],inactive
same,outcome,[6],inactive
same,outcome,[7],inactive
same,outcome,[10],inactive
C#CCOC(=O)[C@@H](C)Oc1ccc(Oc2ncc(Cl)cc2F)cc1,outcome,[1],inactive
same,outcome,[8],inactive
same,outcome,[2],inactive
same,outcome,[4],inactive
same,outcome,[5],inactive
same,outcome,[6],inactive
same,outcome,[7],inactive
CCC(O)=C1C(=O)CC(C(=O)O)CC1=O (configuration not stated),outcome,[1],inactive
same,outcome,[8],inactive
same,outcome,[2],inactive
same,outcome,[3],inactive
same,outcome,[9],inactive
same,outcome,[4],inactive
same,outcome,[5],inactive
same,outcome,[6],inactive
same,outcome,[7],inactive
COC(=O)c1c(Cl)nn(C)c1S(=O)(=O)NC(=O)Nc1nc(OC)cc(OC)n1,outcome,[1],inactive
same,outcome,[9],inactive
same,outcome,[4],inactive
same,outcome,[5],inactive
same,outcome,[6],inactive
same,outcome,[7],inactive
same,outcome,[10],inactive
Cc1nn(C)c(Oc2ccccc2)c1C=NOCc1ccc(C(=O)OC(C)(C)C)cc1,outcome,[1],inactive
same,outcome,[8],inactive
same,outcome,[2],inactive
same,outcome,[3],inactive
same,AC50,[9],0.109 µM (active)
same,AC50,[4],20 µM (active)
same,outcome,[5],inactive
same,AC50,[6],14.4 µM (active)
same,AC50,[7],6.16 µM (active)
CCOC(=O)C(C)Oc1ccc(Oc2cnc3cc(Cl)ccc3n2)cc1 (configuration not stated),outcome,[1],inactive
same,outcome,[8],inactive
same,outcome,[2],inactive
same,outcome,[3],inactive
same,outcome,[4],inactive
same,outcome,[5],inactive
same,outcome,[6],inactive
same,outcome,[7],inactive
CCCCCCC(C)OC(=O)COc1nc(F)c(Cl)c(N)c1Cl (configuration not stated),outcome,[1],inactive
same,AC50,[4],31.4 µM (active)
same,outcome,[5],inactive
same,AC50,[6],30.8 µM (active)
same,AC50,[7],32.3 µM (active)
same,AC50,[10],31.6 µM (active)
C[C@]12CC[C@@H]3c4ccc(O)cc4C[C@@H](CCCCCCCCCS(=O)CCCC(F)(F)C(F)(F)F)[C@H]3[C@@H]1CC[C@@H]2O (some centres not stated),outcome,[1],inactive
same,outcome,[8],inactive
same,outcome,[2],inactive
same,outcome,[3],inactive
same,outcome,[9],inactive
same,outcome,[4],inactive
same,outcome,[5],inactive
same,outcome,[6],inactive
same,outcome,[7],inactive
OB(O)O,outcome,[1],inactive
same,outcome,[8],inactive
same,outcome,[2],inactive
same,outcome,[4],inactive
same,outcome,[5],inactive
same,outcome,[6],inactive
same,outcome,[7],inactive
CCCCOC(=O)[C@@H](C)Oc1ccc(Oc2ccc(C(F)(F)F)cn2)cc1,outcome,[1],inactive
same,outcome,[2],inactive
same,outcome,[3],inactive
same,outcome,[9],inactive
same,outcome,[4],inactive
same,outcome,[5],inactive
same,outcome,[6],inactive
same,outcome,[7],inactive
CC(C)(c1ccc(O)cc1)c1ccc(O)cc1,outcome,[1],inactive
same,outcome,[2],inactive
same,AC50,[3],0.00419 µM (active)
same,outcome,[3],inactive
same,outcome,[9],inactive
same,outcome,[4],inactive
same,outcome,[5],inactive
same,outcome,[6],inactive
same,outcome,[7],inactive
CCCN(CCC)C(=O)SCC,outcome,[1],inactive
same,outcome,[8],inactive
same,outcome,[2],inactive
same,outcome,[3],inactive
same,outcome,[9],inactive
same,outcome,[4],inactive
same,outcome,[5],inactive
same,outcome,[6],inactive
same,outcome,[7],inactive
O=C(Nc1ccc([N+](=O)[O-])cc1Cl)c1cc(Cl)ccc1O,outcome,[1],inactive
same,outcome,[9],inactive
same,outcome,[4],inactive
same,AC50,[5],148 nM (active)
same,outcome,[6],inactive
same,AC50,[10],0.169 µM (active)
S=C(S)NCCNC(=S)S.[Mn+2].[S-]C([S-])=NCCN=C([S-])[S-].[Zn+2],outcome,[1],inactive
same,outcome,[8],inactive
same,outcome,[2],inactive
same,AC50,[3],20.4 µM (active)
same,outcome,[3],inactive
same,outcome,[9],inactive
same,outcome,[4],inactive
same,outcome,[5],inactive
same,outcome,[6],inactive
same,outcome,[7],inactive
O=C(O)c1ccccc1,outcome,[1],inactive
same,outcome,[8],inactive
same,outcome,[2],inactive
same,outcome,[3],inactive
same,outcome,[4],inactive
same,outcome,[5],inactive
same,outcome,[6],inactive
same,outcome,[7],inactive
CCCCCOC(=O)COc1cc(N2C(=O)C3=C(CCCC3)C2=O)c(F)cc1Cl,outcome,[1],inactive
same,outcome,[8],inactive
same,outcome,[2],inactive
same,outcome,[3],inactive
same,outcome,[4],inactive
same,outcome,[5],inactive
same,outcome,[6],inactive
same,outcome,[7],inactive
same,AC50,[10],19.2 µM (active)

# Source: PubChem BioAssay (EPA / NIEHS)
